The source of these data is PubChem BioAssay (NCI).

This is part of a sample that, as a whole, favours compounds with a hit. Of some 83,000 tested, about 20% had one in any assay.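 Cell lines were cultured in 96-well plates, exposed to a single compound concentration, and assessed for percent growth 48 hours later.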 Calls of active or inactive are those of the source. How the source made its calls: active means growth percent below 10; inactive means the rest.

The test has as its system HL-60(TB) leukemia. In words: NCI-60 one-dose screen, 48 h (100 = growth as untreated, 0 = no growth, -100 = all killed). The following applies: 10 µM unless noted.
For `CC(C)C[C@H]1C(=O)O[C@H](C(C)C)C(=O)N(C)[C@@H](C(C)C)C(=O)O[C@H](C(C)C)C(=O)N(C)[C@@H](C(C)C)C(=O)O[C@H](C(C)C)C(=O)N1C`, the growth was -51.3% (active).

In the case of `COc1ccc(C(=O)Nc2ncc(Cc3ccccc3Cl)s2)cc1`, the growth was -1.93% (active).

As for `Cc1ccc(NC(=O)c2cc(/C=C/C(=O)NO)cc(C(F)(F)F)c2)cc1Nc1nccc(-c2cccnc2)n1`, the growth is 0.414% (active).

As to `C#Cc1cc(OC)c(C(=O)Nc2ccc(F)cc2C(=O)Nc2cccc(S(=O)(=O)C(F)(F)F)c2)cn1`, the growth was -51.6% (active).
